Vaccinia Venus – qHTS for Stage-Specific Inhibitors of Vaccinia Orthopoxvirus: Venus Reporter Primary qHTS. Vaccinia virus Venus reporter expression, fluorescence. Potency, µM (series often up to 36.5 µM), actives largely listed as inhibitors. 330,000 compounds, 0.46% hits; calls by dose curve; tested in A549 cells; also: nearly all actives have a fitted effect of over 30% in size
Lassa entry inh – qHTS for Inhibitors of binding or entry into cells for Lassa Virus. Lassa virus pseudotype entry inhibition, cell reporter. Potency, µM (top dose mostly 37.9 µM), usual class: inhibitors. 300,000 compounds, 1.2% hits; calls by dose curve; tested in HEK293 cells; also: nearly all actives have a fitted effect of over 50% in size
Marburg entry inh – qHTS for inhibitors of binding or entry into cells for Marburg Virus; Marburg virus pseudotyped entry inhibition, cell reporter; Potency, µM (series often up to 37.8 µM), hits mostly inhibitors; 300,000 compounds, 1.8% hits; calls by dose curve; tested in HEK293 cells
VACV mCherry inh – qHTS for Stage-Specific Inhibitors of Vaccinia Orthopoxvirus: mCherry Reporter Primary qHTS; 310,000 compounds, 0.63% hits; Vaccinia virus mCherry reporter infection, fluorescence; Potency, µM (titrated, usually from 36.5 µM), actives largely listed as inhibitors; AID 720579, 2013; calls by dose curve; tested in A549 cells; also: nearly all actives have a fitted effect of over 35% in size
Of the large screens only hits and unclear results are named; the others gave an inactive call; ! = repeats disagree. Shown are actives, neighbours in structure and some others; about 2.5% of the full set was active somewhere.

Cc1ccc(S(=O)(=O)N2CCCc3cc(NS(=O)(=O)c4ccc(F)cc4)ccc32)cc1	Lassa entry inh inconclusive (no result: Marburg entry inh)
O=C(O)c1ccc2nc(-c3ccccc3)sc2c1	Lassa entry inh 2.24µM, Marburg entry inh 1.46µM
CC(C)c1c(C(=O)NCc2ccccn2)cnn1-c1nccc(-c2ccccc2F)n1	none (no result: Lassa entry inh, Marburg entry inh)
Oc1ccc(-c2cn3cc(C(F)(F)F)ccc3n2)cc1	Lassa entry inh 2µM, Marburg entry inh 5.8µM
COc1ccccc1C1CN(CCNC(=O)c2ccc3c(c2)OCCO3)Cc2ccccc2O1 (stereo not drawn)	none (no result: Lassa entry inh, Marburg entry inh)
Cc1ccccc1-c1cc2nc(C)c(Cl)c(=O)n2[nH]1	Lassa entry inh inconclusive, Marburg entry inh 12.6µM
O=C(N/N=C/c1ccc([N+](=O)[O-])s1)c1ccncc1	Vaccinia Venus 11µM, Marburg entry inh inconclusive, VACV mCherry inh inconclusive
CCn1c(C(=O)NCc2ccc(F)cc2)cc2oc3ccccc3c21	Lassa entry inh inconclusive, Marburg entry inh 3.55µM
O=C(COc1ccccc1C(=O)Nc1ccccc1)Nc1ccc(Br)cc1	none (no result: Lassa entry inh, Marburg entry inh)
COc1ccc(/C=N/NC(=O)c2cc(-c3ccccc3)nc3ccccc23)cc1O	Marburg entry inh 12.6µM
COc1cc(OC)c(/C=N/NC(N)=S)cc1Br	Vaccinia Venus 1.26µM, Lassa entry inh inconclusive, Marburg entry inh inconclusive, VACV mCherry inh 1µM
CN(C)CCCNc1c2ccccc2nc2ccccc12	Vaccinia Venus 8.9µM, Lassa entry inh inconclusive, Marburg entry inh 5.6µM, VACV mCherry inh 7.1µM
CCCCNc1c(-c2ccc(SC(C)CC)cc2)nc2cnccn12 (stereo not drawn)	Vaccinia Venus 22.4µM, VACV mCherry inh 31.6µM (no result: Lassa entry inh, Marburg entry inh)
C=C1C(=O)C=C2CN(C(=O)c3ccccc3)[C@@](Cc3ccc(F)cc3)(C(=O)OC)[C@@H]12	Vaccinia Venus 8.91µM, Lassa entry inh 20.6µM, Marburg entry inh inconclusive, VACV mCherry inh inconclusive
O=C(CCN1CCN(C(c2ccccc2)c2ccccc2)CC1)N/N=C/c1ccc(O)cc1	Lassa entry inh inconclusive, Marburg entry inh inconclusive
COc1ccc(/C=N\NC(=O)c2ccccc2Br)cc1COc1c(F)c(F)cc(F)c1F	Vaccinia Venus inconclusive, Lassa entry inh inconclusive, Marburg entry inh 6.31µM
Cc1ccc(S(=O)(=O)N2CCN(c3ccnc(-c4cccs4)n3)CC2)cc1	none (no result: Lassa entry inh, Marburg entry inh)
O=C(Nc1nc(-c2ccccc2)cs1)C1COc2ccccc2O1 (stereo not drawn)	none (no result: VACV mCherry inh)
CCC1(C2CCN(C(=O)c3ccccc3C)CC2)NC(=O)N(CCc2scnc2C)C1=O (stereo not drawn)	none (no result: Lassa entry inh, Marburg entry inh)
O=S(=O)(c1cccs1)N1CCC(CO)(Cc2ccc(Cl)cc2)CC1	Lassa entry inh inconclusive, Marburg entry inh 7.94µM, VACV mCherry inh inconclusive
Cc1ccc(C)c(CN2CCC3(CCC(CNC(=O)c4ccnn4C)O3)CC2)c1 (stereo not drawn)	none (no result: Lassa entry inh, Marburg entry inh)
COc1ccc(-n2cc(CNCCN3CCOC3=O)c(-c3ccccc3Cl)n2)cc1	none (no result: Lassa entry inh, Marburg entry inh)
CCn1c2ccccc2c2cc(NC(=O)COC(=O)Cc3cn4ccsc4n3)ccc21	Vaccinia Venus 10µM (no result: VACV mCherry inh)
COCCS(=O)(=O)N(Cc1ccc(Br)cc1)[C@@H](C)C(=O)OC	Vaccinia Venus 7.1µM, VACV mCherry inh inconclusive (no result: Lassa entry inh, Marburg entry inh)
O=C(Cc1ccc(Cl)cc1)Nc1cccc(S(=O)(=O)Nc2ccccc2F)c1	Lassa entry inh inconclusive
C(=C\c1ccnc2ccccc12)/c1ccc(N2CCN(c3ccc(/C=C/c4ccnc5ccccc45)cc3)CC2)cc1	none (no result: Lassa entry inh, Marburg entry inh)
N=c1c2c(n(Cc3ccccc3)c3c1CCC3)CCC2	Vaccinia Venus inconclusive, Lassa entry inh 1.58µM, Marburg entry inh inconclusive (no result: VACV mCherry inh)
COc1ccc(-n2nc(C(=O)NCC(=O)Nc3ccccn3)c3ccccc3c2=O)cc1Cl	Marburg entry inh 4.11µM
CN(C(=O)COc1ccccc1C(=O)NCCOc1ccccc1)c1ccccc1	Vaccinia Venus 11.2µM, Lassa entry inh 11.2µM, Marburg entry inh inconclusive, VACV mCherry inh inconclusive
O=c1[nH]c(=O)n(C2OC(CO)C(O)C2O)cc1Br (stereo not drawn)	none
CCN(CC)c1ccc(/C=N/Nc2nc(C)cc(C)n2)cc1	Vaccinia Venus inconclusive, Lassa entry inh inconclusive, Marburg entry inh 10µM, VACV mCherry inh inconclusive
N#CN=c1snc(-c2ccccc2)n1-c1ccc(Br)cc1	Vaccinia Venus inconclusive, VACV mCherry inh 3.16µM (no result: Lassa entry inh, Marburg entry inh)
Cc1ccc(C)c(-n2c(-c3ccc(Br)cc3)csc2=NC(=O)c2ccccc2F)c1	Lassa entry inh inconclusive, Marburg entry inh 1.3µM
Cc1cc(/C=C2\C=Cc3ccccc32)cc(C)c1[N+](=O)[O-]	none (no result: Lassa entry inh, Marburg entry inh)
Nc1ccc2c(c1)C(=O)c1ccccc1-2	Marburg entry inh inconclusive, VACV mCherry inh inconclusive
O=c1cc(/C=C/c2cccs2)[nH]c2ccccc12	Lassa entry inh 6.51µM, Marburg entry inh 4.11µM (no result: Vaccinia Venus, VACV mCherry inh)
Cc1nnc(N2CCN(C(=O)Nc3cc(F)ccc3F)CC2)c2nn(-c3ccc(Cl)cc3)c(C)c12	Vaccinia Venus inconclusive, Lassa entry inh inconclusive, VACV mCherry inh 11.2µM (no result: Marburg entry inh)
O=C(NCc1cccs1)c1ccc(CS(=O)(=O)c2ccc(Cl)cc2)o1	Lassa entry inh 11.6µM
CCN(CC)c1ccc(C(=C2C=CC(=[N+](CC)CC)C=C2)c2ccccc2)cc1	Vaccinia Venus 2µM, Lassa entry inh 0.56µM, Marburg entry inh inconclusive, VACV mCherry inh inconclusive
Cc1cnc(NC(=O)c2ccc(OCC3CCCO3)cc2)s1 (stereo not drawn)	Lassa entry inh 1.8µM, Marburg entry inh inconclusive
COC(=O)N[C@@H](c1ccccc1)[C@]1(C(C)=O)CCCC1=O	none (no result: Vaccinia Venus, Lassa entry inh, VACV mCherry inh)
COc1ccccc1N(CC(O)CN1C(C)CCCC1C)S(=O)(=O)c1ccccc1 (stereo not drawn)	Lassa entry inh inconclusive
COc1cc(/C=N/NC(N)=S)cc(Br)c1OCc1ccccc1F	Vaccinia Venus 2.51µM, Lassa entry inh inconclusive, Marburg entry inh inconclusive, VACV mCherry inh inconclusive
COc1ccc(-c2cc3nc(-c4ccccc4)cc(N4CCCC(O)C4)n3n2)cc1 (stereo not drawn)	Vaccinia Venus inconclusive, VACV mCherry inh 13µM (no result: Lassa entry inh, Marburg entry inh)
Cc1cccc(NC(=S)N/N=C/c2ccc([N+](=O)[O-])s2)c1	Vaccinia Venus 22µM, Lassa entry inh 16µM, Marburg entry inh inconclusive, VACV mCherry inh 11µM
COc1ccc(CN2CCc3nnc(CCc4ccccc4)n3CC2)c(OC)c1C	none (no result: Lassa entry inh, Marburg entry inh)
CCn1c(=N)n(CC(=O)c2ccc(Cl)c(Cl)c2)c2ccccc21	Lassa entry inh inconclusive, Marburg entry inh inconclusive, VACV mCherry inh inconclusive
CCn1c2ccccc2c2cc(NC(=O)CNCc3ccccc3OC)ccc21	Lassa entry inh inconclusive, Marburg entry inh 5.6µM, VACV mCherry inh inconclusive
Fc1ccc(NC(=S)Nc2ccc(F)c(Cl)c2)cc1Cl	Vaccinia Venus 10µM, VACV mCherry inh inconclusive
CCOC(=O)c1c(C)[nH]c(C(=O)OCC(=O)Nc2cc(Cl)ccc2OC)c1C	Marburg entry inh inconclusive (no result: Vaccinia Venus, VACV mCherry inh)
CC(=O)N/C(=C/c1ccccc1)c1ccncc1	none (no result: Lassa entry inh, Marburg entry inh)
Cc1ccsc1/C=N/NC(=O)c1ccc2c(c1)OCCO2	Lassa entry inh inconclusive, Marburg entry inh 3.2µM
C/C(=N\NC(=O)COc1ccccc1-c1ccccc1)c1ccccn1	Vaccinia Venus inconclusive, Lassa entry inh 5.62µM, Marburg entry inh 3.98µM, VACV mCherry inh inconclusive
COc1ccc(Nc2oc(COc3ccc(C)cc3)nc2C#N)cc1	none (no result: Vaccinia Venus, VACV mCherry inh)
O=C1C=C(N2CCCCC2)c2ccccc2C1=O	Vaccinia Venus inconclusive, Lassa entry inh 8.91µM, Marburg entry inh inconclusive, VACV mCherry inh inconclusive
COc1ccc(CNc2oc(COc3cccc(C)c3)nc2C#N)cc1	none
